Data from PubChem BioAssay (NCATS).
Inconclusive results are not listed. A call without a number means that no potency is given here. Activity calls are given as the source filed them. Calls follow the shape of the dose curve; as a rule, active = well fitted inhibition curve with a large enough effect; inconclusive = small, poorly fitted or top-dose-only effect; inactive = no such curve, though single readings can be large or run the other way.

Each molecule was assayed against Papain (Carica papaya) (UniProt P00784) (assay: Primary qHTS assay for inhibitors of the protease papain (AID 1645873;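 also: papain turnover of Z-FR-AMC read as the AMC fluorescence gain over 10 min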)). Conditions: papain Z-FR-AMC cleavage, AMC fluorescence; series mostly up to 49.8 µM.
Potency is read from the fitted curve at half-maximal effect.

Sequence of Papain (Carica papaya) (P00784 whole entry, looked up): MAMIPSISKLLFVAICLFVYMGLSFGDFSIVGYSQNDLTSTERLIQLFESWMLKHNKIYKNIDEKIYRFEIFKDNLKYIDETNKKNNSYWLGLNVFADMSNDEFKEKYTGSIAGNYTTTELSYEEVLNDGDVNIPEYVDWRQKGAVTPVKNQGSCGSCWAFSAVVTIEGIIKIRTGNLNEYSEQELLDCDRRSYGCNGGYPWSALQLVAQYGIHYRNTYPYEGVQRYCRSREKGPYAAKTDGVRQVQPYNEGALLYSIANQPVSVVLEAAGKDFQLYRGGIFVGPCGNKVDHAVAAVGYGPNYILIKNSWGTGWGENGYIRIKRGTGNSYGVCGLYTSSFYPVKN

SMILES | Potency
Cc1ccc(N(CC2=NCCN2)c2cccc(O)c2)cc1 | inactive
NC(=O)c1cnccn1 | inactive
CC(C)(C)NCC(O)c1ccc(O)c(CO)c1 (configuration not stated) | inactive
CS(=O)(=O)c1cccc(CNc2nc(Nc3ccc4c(c3)CCC(=O)N4)ncc2C(F)(F)F)c1 | inactive
O=C(O)CCc1ccc(NCc2cccc(Oc3ccccc3)c2)cc1 | inactive
CCC(C)N(C)C(=O)c1cc2ccccc2c(-c2ccccc2Cl)n1 (configuration not stated) | inactive
O=C(O)COCCN1CCN(C(c2ccccc2)c2ccc(Cl)cc2)CC1 (configuration not stated) | inactive
CC(C)C[C@H](NC(=O)[C@@H](O)[C@H](N)Cc1ccccc1)C(=O)O | inactive
O=C(Nc1nc2ccccc2n1CCN1CCOCC1)c1cccc([N+](=O)[O-])c1 | inactive
CCn1cc(C(=O)O)c(=O)c2cc(F)c(N3CCNC(C)C3)c(F)c21 (configuration not stated) | 15.8 µM (active)
Cc1cc2c(C(C)C)c(O)c(O)c(C=O)c2c(O)c1-c1c(C)cc2c(C(C)C)c(O)c(O)c(C=O)c2c1O | 12.6 µM (active)
Cc1cccc(-c2[nH]c(C(C)(C)C)nc2-c2ccc3nccnc3c2)n1 | inactive
CN1CCN(CCCN2c3ccccc3Sc3ccc(C(F)(F)F)cc32)CC1 | inactive
NS(=O)(=O)c1cc2c(cc1Cl)NC=NS2(=O)=O | inactive
N=c1nc(N2CCCCC2)cc(N)n1O | inactive
C[C@]12CCC(=O)C=C1CC[C@@H]1[C@@H]2[C@@H](O)C[C@@]2(C)[C@H]1CC[C@]2(O)C(=O)CO | inactive
O=NN(CCCl)C(=O)NCCCl | inactive
